Screen size: about 1,100 compounds; about 350 (32%) were called active. Not all results are given here. Potency and affinity values are given separately. A number with no mark means an inactive call. No rule for the calls is given here.

A short description of this test: viability loss in CEM21 cells – cell-based, CellTiter-Glo luminescence, cherry-picked, cytotoxicity control for viral fusion inhibitor project, dose response (AID 652042). Particulars: CellTiter-Glo ATP luminescence, 24 h; series mostly up to 35 µM; activity change, negative = cytotoxicity: at the top concentration. (In general: ATP-based viability assays read luminescence as a measure of living cells.)
As to `CCCCn1c(N)c(N(CC(C)C)C(=O)c2ccc(S(=O)(=O)N(CC)c3ccccc3)cc2)c(=O)[nH]c1=O`, the “activity change, negative = cytotoxicity” value was -1.92%. Under `NC(=O)c1sc2nccc(Nc3ccccc3)c2c1N` stands -3.31%; under `CCc1nc2ccc(C(=O)NCCN3CCNC3=O)cn2c1N(CC)Cc1cccc(Br)c1`, -7.03%.

As for `Cc1ccccc1OCC(=O)Nc1cccc(C(=O)O)c1`, the “activity change, negative = cytotoxicity” value is -10.9%. On to `O=C(Nc1ccc(F)cc1)C1CCCN1S(=O)(=O)c1ccc(Br)cc1` (stereo not given), for which the “activity change, negative = cytotoxicity” value was -8.12%.

As to `CC(=O)c1c(C)[nH]c(C(=O)OCC(=O)Nc2c(C)cccc2C)c1C`, the “activity change, negative = cytotoxicity” value was -2.58%. As for `Cc1ccc(-c2nnc(N3CCN(C(=O)COc4ccccc4)CC3)c3ccccc23)cc1`, the “activity change, negative = cytotoxicity” value is -11.2%. Under `O=C(Cc1ccc(S(=O)(=O)N2CCOCC2)s1)N1CCN(S(=O)(=O)c2ccc(Cl)cc2)CC1` stands -5.29%.

In the case of `Cc1cc(Cl)ccc1OCC(=O)NNC(=O)C1CSC2(C)CCC(=O)N12` (stereo not given), the “activity change, negative = cytotoxicity” value is 2.33%.

Consider `CC(NC(=O)c1cc(S(=O)(=O)N(C)C)ccc1N1CCCC1)C1CC2CCC1C2` (stereo not given), for which the “activity change, negative = cytotoxicity” value is 2.17%. For `O=C(CCc1ccc(S(=O)(=O)N2CCOCC2)cc1)Nc1nc(COc2ccccc2)cs1` the value was -22.9%; for `COCCCn1c(-c2ccc(S(=O)(=O)N3CCOCC3)cc2)csc1=Nc1ccccc1`, -20.8%. Under `O=C(CN1C(=O)c2ccccc2S1(=O)=O)N1CCc2ccccc21` stands -5.92%; under `Clc1ccc(-c2noc(CSc3nnc(-c4ccncc4)n3-c3ccccc3)n2)cc1`, -16.1%; under `Cc1cccc(C)c1NC(=O)N1CCN(c2nc3ccccc3s2)CC1`, -12.1%. For `COc1ccc(-c2nnn(CC(=O)N(Cc3cccs3)C(C)C(=O)NC3CCCC3)n2)cc1OC` (stereo not given) the value was -11.7%. In the case of `O=C(NC1CCCCC1)C(c1cccs1)N(Cc1cccs1)C(=O)c1ccco1` (stereo not given), the “activity change, negative = cytotoxicity” value is -7.51%.

As to `c1ccc2c(c1)OCC(CNc1ncnc3nc[nH]c13)O2` (stereo not given), the “activity change, negative = cytotoxicity” value is -3.4%. Under `C[C@H](C(=O)N(C)C[C@@H]1OCc2ccccc2-c2ccccc2C(=O)N([C@@H](C)CO)C[C@H]1C)c1ccccc1` stands -8.58%.

Turning to `C[C@H](CO)N1C[C@H](C)[C@@H](CN(C)C(=O)[C@H](Cc2ccccc2)N(C)C)OCc2ccccc2-c2c(n(C)c3ccccc23)C1=O`, the “activity change, negative = cytotoxicity” value is -20.8%.

Take `CO[C@H](C(=O)N(C)C[C@@H]1OCc2ccccc2-c2c(n(C)c3ccccc23)C(=O)N([C@H](C)CO)C[C@@H]1C)c1ccccc1`: the “activity change, negative = cytotoxicity” value was -3.18%. As for `C[C@H](C(=O)N(C)C[C@@H]1OCc2ccccc2-c2ccccc2C(=O)N([C@@H](C)CO)C[C@@H]1C)c1ccccc1`, the “activity change, negative = cytotoxicity” value is -1.93%. For `C[C@H]1CN([C@@H](C)CO)C(=O)c2ccccc2-c2ccccc2CO[C@@H]1CN(C)C(=O)Nc1cccc(C(F)(F)F)c1` the value was -19.8%.

Take `COc1ccc(CNC(=O)N(C)C[C@H]2OCc3ccccc3-c3ccccc3C(=O)N([C@H](C)CO)C[C@@H]2C)cc1`: the “activity change, negative = cytotoxicity” value is -3.63%. For `C[C@H]1CN([C@@H](C)CO)C(=O)c2c(c3ccccc3n2C)-c2ccccc2CO[C@H]1CN(C)C(=O)Cc1ccccc1`, the “activity change, negative = cytotoxicity” value was -12.5%. Under `C[C@H]1CN([C@@H](C)CO)C(=O)c2c(c3ccccc3n2C)-c2ccccc2CO[C@H]1CN(C)C(=O)Nc1cccc(F)c1` stands -19.9%; under `CC1(C)C2CCC1(C)C(OCCNCCOC(=O)Nc1ccccc1)C2` (stereo not given), -25.1%. Turning to `CCN1C(=O)[C@H]2[C@@H](c3ccc(C)cc3)N3C(=O)N(c4cccc(Br)c4)C(=O)[C@@]3(CC)[C@H]2C1=O`, the “activity change, negative = cytotoxicity” value is -6.07%. For `CCN1C(=O)[C@H]2[C@@H](c3ccc(C)cc3)N3C(=O)N(c4cccc(Br)c4)C(=O)[C@@]3(CC(C)C)[C@H]2C1=O` the value was 1.19% [at 16 µM]. For `C[C@H](CO)N1C[C@H](C)[C@H](CN(C)S(=O)(=O)c2cccs2)Oc2ccc(NC(=O)Cc3cn(C)c4ccccc34)cc2CC1=O` the value was -4.75%. Under `CCC(C)(C)NC(=O)C(NS(=O)(=O)c1cccs1)c1ccccc1` (stereo not given) stands 4.01%.

Regarding `CC(C)OCCCNc1ncnc2c1[nH]c1ccccc12`, the “activity change, negative = cytotoxicity” value was -23.4%. Under `CCOC(=O)/C=C1\Nc2ccccc2SC1=O` stands -1.22%. Consider `CCCCCn1c(C(C)NC(=O)CCC)nc2ccccc21` (stereo not given), for which the “activity change, negative = cytotoxicity” value is 1.39%. As for `Cn1c(=O)n(-c2cccc(Cl)c2)c(=O)c2c3c(sc21)COC(C)(C)C3`, the “activity change, negative = cytotoxicity” value was -1.94%. As for `C=CCN([C@@H](CC(C)C)C(=O)OC)S(=O)(=O)N(CC=C)[C@@H](CC(C)C)C(=O)OC`, the “activity change, negative = cytotoxicity” value is -22.3%. Consider `CN1CCc2ccccc2Cc2[nH]c3ccccc3c2CC1`, for which the “activity change, negative = cytotoxicity” value was 2.03%. Consider `Cc1sc2ncnc(N3CCN(S(=O)(=O)c4ccc(Br)cc4)CC3)c2c1C`, for which the “activity change, negative = cytotoxicity” value was -26.4%. Turning to `Cc1ccc2nc(NC(=O)CCCC(=O)O)sc2c1`, the “activity change, negative = cytotoxicity” value was 1.57%.

`CCc1cccc(NC(=O)C2CCN(S(=O)(=O)c3ccc4c(c3)CC(C)N4C(C)=O)CC2)c1` (stereo not given): the “activity change, negative = cytotoxicity” value was -22%.

Source of the values: PubChem BioAssay AID652042 (Broad Institute, 2013).
